In the library only some 0.69% were active in any assay of this set; here they are far more common.
MRP-1 activ: MRP-1 activation; H69AR cells + doxorubicin, viability rescue, CellTiter-Glo; viability increase, % at 10 µM; hit rate 0.61% among 140,000; AID 799;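 active = viability gain under doxorubicin at or above a set limit, the compound median plus 3 SD, cut at about 4.7% in these data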;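 also: MRP-1 overexpressing cells given doxorubicin 25 µM after compound pretreatment; 18-22 h compound pretreatment then 72 h with doxorubicin before readout; 0% = doxorubicin-only wells and 100% = vehicle-treated cells without doxorubicin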
Phagocytosis inh: macrophage phagocytosis inhibition | J774A.1 macrophage IgG-bead phagocytosis, imaging | inhibition, % at 5 µM | hit rate 0.07% among 110,000;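 active = inhibition above the mean of the plate negative controls plus 5 SD, cut at about 13% in these data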;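 also: phagocytic index as fraction of beads internalized from green versus red external bead signal; plate controls were DMSO negative control for no effect and cytochalasin-D positive control for full effect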
MRP reversal: compounds reversing MRP-mediated drug resistance | H69AR cells + 2 uM doxorubicin, CellTiter-Glo, 72 h | differential viability (reversal), % at 10 µM | hit rate 0.04% among 85,000 | AID 602;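 active = viability drop by adding the cancer drug above about 55%, with treated viability meeting a 40% cutoff, limit read from the data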;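 also: viability without doxorubicin minus viability with 2 µM doxorubicin for each compound; larger differential means the compound sensitizes cells more to doxorubicin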
Active calls of the source: *.

What do the screens show for `S=C1NCN(C2CCCCC2)CN1Cc1ccccc1`?
MRP-1 activ: -2

What do the screens show for `C=CCn1c(=O)/c(=C2/SC(C)=C(C)N2CC)s/c1=C1/C(=O)N(C)C(=S)N1c1ccccc1`?
MRP reversal: 28

How did COc1ccc(C2=Nc3ccc(Br)cc3C(c3ccccc3)N2CC(=O)NN)cc1 (centres undefined) do in these assays?
MRP-1 activ: 4.8*; Phagocytosis inh: -8

Results for Cc1onc(-c2ccccc2)c1C(=O)OCC(=O)Nc1ccc2c(c1)OCO2 ?
MRP-1 activ: 2; Phagocytosis inh: 0; MRP reversal: 13

What do the screens show for `COc1cc(C2CC(=O)c3c([nH]c(C(=O)OCCOC(C)C)c3C)C2)cc(OC)c1OC` (centres undefined)?
MRP-1 activ: -3; Phagocytosis inh: -1

Results for CC(C)CNC(=O)c1ccc(NC(=O)c2cccs2)cc1 ?
MRP-1 activ: 1; Phagocytosis inh: 1

Results for CCN(CC)C(=S)SCC(=O)Nc1nc(-c2ccccc2)c(-c2ccccc2)o1 ?
MRP-1 activ: -3; Phagocytosis inh: -11

Results for CCOc1cc(Cl)c(NC(=O)CC)cc1OCC ?
MRP-1 activ: 0; Phagocytosis inh: -3

Results for COc1ccc(/C=C/C(=O)NCc2cnn(C)c2C)cc1COc1ccc(Br)cc1 ?
MRP-1 activ: 5.3*

How did COc1ccc(C(=O)/C=C/Nc2ccc(S(=O)(=O)Nc3onc(C)c3C)cc2)cc1 do in these assays?
MRP-1 activ: -1; Phagocytosis inh: -2

What do the screens show for `Cc1cccc(N2CCN(S(=O)(=O)c3cccc4nonc34)CC2)c1C`?
MRP-1 activ: 1; Phagocytosis inh: -11

What do the screens show for `N#Cc1nc(COc2cccc(Cl)c2)oc1N1CCCC1`?
MRP-1 activ: -2; Phagocytosis inh: 0; MRP reversal: 11

What do the screens show for `O=C(Cc1csc(-c2ccccc2)n1)Nc1ccc(C(F)(F)F)cc1`?
MRP-1 activ: -1; Phagocytosis inh: 0

How did Cc1ccc2sc(NC(=O)CN3C(=O)c4ccccc4C3=O)nc2c1C do in these assays?
MRP-1 activ: -3

How did CC(C)NC(=O)C(=O)NCCc1ccc(Cl)cc1 do in these assays?
MRP-1 activ: 4.8*; Phagocytosis inh: 0; MRP reversal: 19

How did CC/C(C)=N/Nc1cccc([N+](=O)[O-])c1 do in these assays?
MRP-1 activ: -1; Phagocytosis inh: -10

How did Cc1ccc(Cn2ccc(NC(=O)c3noc4c3CCCC4)n2)cc1 do in these assays?
MRP-1 activ: 0; Phagocytosis inh: -1; MRP reversal: -5

What do the screens show for `Cc1sc2nc(C3CC3)nc(N3CCN(S(=O)(=O)c4ccc(F)cc4)CC3)c2c1C`?
MRP-1 activ: 6.6*; Phagocytosis inh: 0; MRP reversal: -21

How did Cc1ccc(NC(=O)CCSc2nnnn2-c2ccc3c(c2)OCO3)cc1C do in these assays?
MRP-1 activ: 6.2*; Phagocytosis inh: -1; MRP reversal: 14

What do the screens show for `CCCOC(=O)c1cccc(Nc2nc(-c3cccnc3)nc3ccccc23)c1`?
MRP-1 activ: -5; Phagocytosis inh: -3

What do the screens show for `C=CCNC(=S)N(CC=C)C1CCS(=O)(=O)C1` (centres undefined)?
MRP-1 activ: 1; Phagocytosis inh: -3

Results for Cc1nnc(SCC(=O)Nc2ccc3c(c2)COC3=O)n1-c1ccccc1 ?
MRP-1 activ: 1; Phagocytosis inh: 0

Results for Cc1noc(C)c1S(=O)(=O)N(C)CC(=O)Nc1ccc(F)cc1 ?
MRP-1 activ: 0; Phagocytosis inh: 0; MRP reversal: 22

How did Cc1ccc(Nc2nc(CSc3nnc(-c4ccc(F)cc4)n3C)cs2)cc1 do in these assays?
MRP-1 activ: 0; Phagocytosis inh: 1

How did COc1cc(SC)ccc1C(=O)NCCOc1c(C)cc(C)cc1C do in these assays?
MRP-1 activ: 0; Phagocytosis inh: 2

What do the screens show for `Cc1onc(-c2ccccc2Cl)c1C(=O)OCC(=O)Nc1ccc2c(c1)OCO2`?
MRP-1 activ: 5.7*; Phagocytosis inh: -1; MRP reversal: 11

What do the screens show for `CC(NS(=O)(=O)c1ccc(Br)cc1)C(=O)NCCc1ccccc1` (centres undefined)?
MRP-1 activ: 0; Phagocytosis inh: -6

Results for O=c1c2c3c(sc2n2cnnc2n1Cc1ccccc1)CN(Cc1ccccc1)CC3 ?
Phagocytosis inh: 1; MRP reversal: 64*

Results for CC1(C)O[C@@H]2C[C@H]3[C@@H]4CCC5=CC(=O)C=C[C@]5(C)[C@@]4(F)[C@@H](O)C[C@]3(C)[C@]2(C(=O)CO)O1 ?
MRP-1 activ: 7.2*; MRP reversal: -14

Source: PubChem BioAssay
